Experiments:
Experiment in all cases: PBM binding z-score (relative to random genomic background probes); higher = stronger binding; sequences stand for … in GC…GCGATTGACAGCGTAGAATGAAGG
[1] = tested on: FXR:RXRa (NR concentration 270 nM, RXRa partner concentration 90 nM)
Method in brief: (§1)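 Regression normalization was applied to scanned fluorescence from custom Agilent 4×180K protein-binding microarrays. Before scanning, arrays were incubated 1 h with ligand-free nuclear receptor dimers, and binding was detected with antibodies against each partner (one per run). Binding z-scores use the random background probes as reference.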

[2] = tested on: LXRa:RXRa (NR concentration 270 nM, RXRa partner concentration 90 nM)
Method in brief: as §1

[3] = tested on: LXRa homodimer (NR concentration 270 nM)
Method in brief: as §1

[4] = tested on: LXRb:RXRa (NR concentration 270 nM, RXRa partner concentration 90 nM)
Method in brief: as §1

[5] = tested on: LXRb homodimer (NR concentration 270 nM)
Method in brief: as §1

[6] = tested on: PPARa:RXRa (NR concentration 270 nM, RXRa partner concentration 90 nM)
Method in brief: as §1

[7] = tested on: PPARg:RXRa (NR concentration 180 nM, RXRa partner concentration 90 nM)
Method in brief: as §1

[8] = tested on: PPARg:RXRa 270nM:90nM, anti-RXR (NR concentration 270 nM, RXRa partner concentration 90 nM)
Method in brief: as §1

[9] = tested on: PPARg:RXRa 30nM:10nM, anti-RXR (NR concentration 30 nM, RXRa partner concentration 10 nM)
Method in brief: as §1

[10] = tested on: PPARg:RXRa 90nM:30nM, anti-RXR (NR concentration 90 nM, RXRa partner concentration 30 nM)
Method in brief: as §1

[11] = tested on: PPARg:RXRa DBDmut IVT, anti-RXR (DBD mutation: RXRa K156A/R161A, NR concentration 270 nM, RXRa partner concentration 90 nM)
Method in brief: as §1

[12] = tested on: PPARg:RXRa IVT, anti-PPARg (NR concentration 270 nM, RXRa partner concentration 90 nM)
Method in brief: as §1

[13] = tested on: PPARg DBDmut:RXRa IVT, anti-PPARg (DBD mutation: PPARg1 K132A/R137A, NR concentration 270 nM, RXRa partner concentration 90 nM)
Method in brief: as §1

[14] = tested on: PPARg DBDmut IVT, anti-PPARg (DBD mutation: PPARg1 K132A/R137A, NR concentration 270 nM)
Method in brief: as §1

[15] = tested on: PPARg homodimer (NR concentration 180 nM)
Method in brief: as §1

[16] = tested on: PXR:RXRa (NR concentration 270 nM, RXRa partner concentration 90 nM)
Method in brief: as §1

[17] = tested on: PXR homodimer (NR concentration 270 nM)
Method in brief: as §1

[18] = tested on: RARa:RXR (NR concentration 270 nM, RXRa partner concentration 90 nM)
Method in brief: as §1

[19] = tested on: RARa homodimer (NR concentration 270 nM)
Method in brief: as §1

[20] = tested on: RARb:RXRa (NR concentration 270 nM, RXRa partner concentration 90 nM)
Method in brief: as §1

Sequence	PBM binding z-score [1]	PBM binding z-score [2]	PBM binding z-score [3]	PBM binding z-score [4]	PBM binding z-score [5]	PBM binding z-score [6]	PBM binding z-score [7]	PBM binding z-score [8]	PBM binding z-score [9]	PBM binding z-score [10]	PBM binding z-score [11]	PBM binding z-score [12]	PBM binding z-score [13]	PBM binding z-score [14]	PBM binding z-score [15]	PBM binding z-score [16]	PBM binding z-score [17]	PBM binding z-score [18]	PBM binding z-score [19]	PBM binding z-score [20]
TCTCGGAGGACACGAAGGTCAGACCTTTCCAGAG	1.6	1.26	0.373	1.41	-0.66	2.19	0.782	1.53	2.38	2.04	1.65	0.996	-0.713	-0.138	1.39	2.12	0.898	2.4	0.387	3.59
CCTACTGGGCCATTCAGAGGTCATAGATCATATG	2.57	4	5.67	3.75	0.161	3.83	2.65	3.2	1.2	2.48	4.09	4.44	0.601	-0.0592	2.01	4.2	1.2	4.42	0.421	2.97
TCTCGGAGGACACGAAAGGTCAGAGCTCGACATC	3.13	3.71	3.02	2.84	-0.0794	3.45	1.37	2.8	2.54	2.41	1.62	1.53	0.174	-1.26	3.04	3.96	0.404	4.18	1.9	4.14
CCTAGCAGGTCAGGGTCACTCAAGCATTTCGCTT	4.58	3.54	0.113	3.41	-0.723	4.61	3.59	4.22	1.09	3.27	3.35	4	-0.304	-1.12	2.56	3.91	0.115	4.5	0.487	4.2
TCTTGTAGATCAAGCTGGTTAAGAAAGCCTGAGT	-0.0681	-0.116	-0.611	0.0138	-0.299	0.383	-0.868	1.04	2.54	1.73	1.49	0.0134	0.281	0.0135	-0.627	0.0638	0.0966	-0.059	-0.593	-0.304
TCTAGCAGGCCAGAGAGTCACTCAAGAGGTACGG	-0.122	0.066	-0.75	-0.374	-1.55	0.177	0.656	1.18	1.72	1.4	0.614	-0.685	-1.43	-1.33	-0.979	-0.468	-0.71	-0.29	-0.925	-0.0563
ATCTCTAGGTAAAAGTTTAGTGAATCCCGAGGAT	0.336	0.276	0.317	0.0669	1.09	2.34	3.7	4.99	2.89	5.11	2.01	2.09	0.984	0.97	0.897	0.34	0.253	0.103	0.693	0.667
CCTAATGGGCCAAAAAGGTCATTGATGCCGATAA	3.45	4.14	3.21	4.2	0.435	4.59	2.58	3.36	1.37	2.69	2.24	2.34	-0.601	-0.248	3.03	4.65	2.85	5.08	1.31	3.99
TCTTGTAGATCAACAGGCGGTTAAGAAAGATCGA	0.118	0.174	-0.388	0.205	-0.307	0.615	-0.161	1.12	2.44	1.81	1.91	0.45	0.508	0.822	-0.291	0.038	-0.259	0.363	-0.0268	-0.0147
CCGACTGGGGCAGAAAGGTTACCATCCCATCCGG	0.0864	0.742	-0.151	0.878	-0.971	2.03	1.44	2.53	0.448	1.96	1.51	1.69	-0.348	-1.37	0.985	0.837	-0.375	1.61	-0.144	1.89
AGAATGAGTTTACCAAAGATCAGGGAAACGCTTG	-0.512	2.97	-0.355	-0.0367	-0.632	0.0717	0.658	0.55	0.448	0.452	-0.401	-0.237	0.734	-0.0652	-0.566	0.296	0.241	-0.198	-0.325	0.347
CGTCAAAGTTCAACTAAGGTAATGTAAAGCACGC	7.02	6.36	3.99	4.15	2.17	5.15	5	5.65	2.56	4.42	0.526	2.28	0.986	1.3	3.39	5.58	3.59	4.17	1.99	5.18
CGTCCAAGGTCAAGGCCAGTGAAAGAGACTCGAA	7.2	5.21	0.208	3.73	0.00439	5.55	4.75	5.05	1.48	3.69	2.93	3.4	0.269	-0.184	2.5	3.44	0.449	4.09	0.0458	5.19
CAAACTAGGTCATCCAGGACAGTGAATACATTGA	4.46	3.23	1.22	2.51	0.932	5.12	8.08	6.82	4.42	6.36	8.23	8.47	4.2	2.88	2.69	2.23	1.49	2.85	1.49	3.84

Source: the supplement of paper PMC6555819
